An excerpt weighted towards active compounds, which were near 3.7% of everything screened.
TIM10 inh: TIM10 yeast growth inhibition. S. cerevisiae TIM10 strain growth, BacTiter-Glo luminescence, 24 h. inhibition, % at 10 µM. hit rate 1.4% among 330,000. AID 463195;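 active = inhibition of 40% or more at the single tested concentration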;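 also: wild-type TIM10 isogenic control strain grown at permissive 25 °C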
tim10-1 inh: growth inhibitors of tim10-1 mutant yeast. S. cerevisiae tim10-1 ts strain growth, BacTiter-Glo, 24 h. inhibition, % at 20 µM. hit rate 2.2% among 330,000. AID 463190;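 active = inhibition of at least 40%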;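 also: mutant grown at 25 °C; 0% = DMSO wells with yeast and 100% = wells holding no yeast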
tim23-1 inh: tim23-1 yeast growth inhibition. S. cerevisiae tim23-1 growth, BacTiter-Glo luminescence, 24 h. AID 463212. inhibition, % at 20 µM. hit rate 1.3% among 330,000;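 active = growth inhibition of the mutant yeast at or above 50%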;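 also: temperature-sensitive mutant grown at 25 °C; plate controls were DMSO-treated mutant yeast for no effect and medium wells lacking yeast for full effect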
PfHsp90 yeast 2: inhibits growth of yeast expressing Plasmodium falciparum Hsp90; inhibition, % at 9.4 µM; AID 504621; S. cerevisiae expressing PfHsp90, BacTiter-Glo ATP, 48 h; yeast lacking PDR1 and PDR3 efflux regulators; hit rate 0.32% among 310,000;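 active = every replicate shows inhibition above about 80%, whatever the replicate mean, limit read from the data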;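 also: 0% = DMSO neutral controls and 100% = 20 µM radicicol positive controls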
Rce1 inh: inhibitors of yeast Ras-converting enzyme; Q03530; yeast membranes, quenched prenylated peptide cleavage fluorescence; calls only; hit rate 0.27% among 290,000; AID 2563;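 active = fall in fluorescence gain of 50% or more versus controls, with final raw signal at or below 3038400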;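 also: plate controls were neutral control wells for no effect and wells lacking membranes for full effect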
Target sequence (Q03530 whole entry, looked up): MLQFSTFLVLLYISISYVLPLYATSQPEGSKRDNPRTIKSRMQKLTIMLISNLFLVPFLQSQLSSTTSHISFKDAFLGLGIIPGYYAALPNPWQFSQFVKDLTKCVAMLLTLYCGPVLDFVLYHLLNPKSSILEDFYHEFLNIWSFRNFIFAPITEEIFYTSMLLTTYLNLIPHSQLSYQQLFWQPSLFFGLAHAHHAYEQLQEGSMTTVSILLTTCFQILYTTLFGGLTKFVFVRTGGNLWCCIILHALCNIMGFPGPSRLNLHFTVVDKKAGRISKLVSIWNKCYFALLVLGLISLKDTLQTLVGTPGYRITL
Active calls of the source: *; i = inactive; . = not tested or not shown; + = active, no number.

SMILES	TIM10 inh	tim10-1 inh	tim23-1 inh	PfHsp90 yeast 2	Rce1 inh
COc1cccc2c1C(=O)c1c(O)c3c(c(O)c1C2=O)CC(O)(C(C)=O)CC3OC1CC(N(C)C)C(O)C(C)O1 (configuration not stated)	.	.	.	98.0*	.
COc1ccc(-c2ccc3oc(-c4ccc(OC)cc4)c(-c4ccc(OC)cc4)c3c2)cc1	-5.6	10.9	-2.5	-11.8	+
COc1cc2c(cc1OC)C(C)=NC1(CCCCC1)C2	5.1	4.9	-1.6	6.0	+
O=C(CSc1ccccn1)C12CC3CC(CC(C3)C1)C2	31.1	33.9	34.2	5.8	i
O=C(O)c1ccc(C2(c3ccc(C(=O)O)cc3)OC(=O)c3ccccc32)cc1	2.9	-9.2	4.1	-1.7	i
O=C(CCN1CCN(c2ccccc2F)CC1)c1ccc(Br)cc1	5.5	36.3	26.2	2.0	i
O=C(COC(=O)c1ccc(Cl)nc1)Nc1ccccc1OC(F)F	2.8	13.1	3.3	3.0	i
Cc1cc(C)c2nc(N(CCCN(C)C)C(=O)c3ccc4c(c3)CCCC4)sc2c1	25.1	21.2	23.1	.	+
O=C(NCCCCc1ccccc1)c1ccc(Br)cc1	-59.9	-26.4	3.4	111.7*	i
Cc1ccc(C(=O)Nc2ccc(C)c(S(=O)(=O)Nc3ccccc3Cl)c2)s1	17.3	12.8	13.7	-87.5	i
CN(C)S(=O)(=O)c1ccc(NC(=O)/C=C/c2ccccc2Cl)cc1	13.4	3.7	16.6	-22.3	+
CCCCn1c(NC(=O)c2ccccc2Cl)c(C#N)c2nc3ccccc3nc21	26.0	25.7	41.9	77.8*	i
COc1ccc(S(=O)(=O)N2CCN(S(=O)(=O)c3ccc4c(c3)OCCO4)CC2)cc1	-34.0	-40.9	-18.7	-16.4	i
O=C(/C=C/c1cccc([N+](=O)[O-])c1)c1ccc([N+](=O)[O-])o1	.	.	.	124.6*	i
COc1cc(OC)cc(N2C(=O)CC(N3CCC(C(=O)N4CCCCC4)CC3)C2=O)c1 (configuration not stated)	13.9	25.8	20.5	82.2*	i
O=C1CC(c2ccccc2)=NN1c1nc(-c2ccccc2)cs1	-6.4	-34.4	29.3	92.2*	i
O=C(c1cnc(Cl)c(Cl)c1)N1CCC(Cc2ccccc2)CC1	8.6	16.1	-10.4	10.5	+
CCCOc1ccc(-c2nc3c(c(=O)[nH]c(=O)n3Cc3ccccc3)n2CCO)cc1OCC	1.6	17.1	-3.7	9.6	+
CSc1nnc(-c2sc(-c3ccccc3)nc2C)n1C	-0.8	9.8	11.2	-7.5	+
COc1ccc(C(=O)NNC(=S)NC(=O)c2cccs2)cc1	2.9	4.0	27.6	23.1	i
Oc1ccc(/C=N/n2cc(-c3ccccc3)[nH]c2=S)cc1	6.2	8.6	0.9	-14.6	+
Cc1ccc(S(=O)(=O)NCC(C)n2nc(C)cc2C)cc1 (configuration not stated)	3.8	-3.3	-2.8	8.4	i
COc1ccccc1-c1oc2ccccc2c1C#CCCO	-6.8	3.1	26.9	4.6	.
CN(C)/C=C/C(=O)c1ccc(N2CCN(c3ncc(C(F)(F)F)cc3Cl)CC2)cc1	17.4	20.6	41.1	108.9*	i
Cc1nc2ccc(S(=O)(=O)N3CCCCC3)cc2s1	10.4	-11.2	6.3	5.5	i
SMILES	TIM10 inh	tim10-1 inh	tim23-1 inh	PfHsp90 yeast 2	Rce1 inh
Cc1cccc(C)c1NC(=O)NC1(C(=O)NCC2CCCO2)CCCCC1 (configuration not stated)	-5.1	14.1	18.7	10.6	i
COc1ccc(C(C(=O)NC2CCCCC2)N(C(=O)c2snc(C(N)=O)c2N)c2ccc(OC)cc2OC)cc1 (configuration not stated)	15.4	10.2	21.9	-6.6	+
O=C1OC(c2ccccc2)(c2cc(Br)c(O)c(Br)c2)c2ccccc21 (configuration not stated)	.	.	.	114.9*	.
O=c1[nH]cccc1-c1nc2ccccc2n1Cc1cccc(Cl)c1	14.9	3.6	6.4	11.1	+
Cc1ccc(S(=O)(=O)N2CCN(C(=O)CCn3cncn3)CC2)cc1	-3.9	-1.0	-7.1	-9.3	i
O=C1C2C3C=CC(CNS(=O)(=O)c4ccccc4)(O3)C2C(=O)N1c1ccc(Cl)cc1 (configuration not stated)	8.2	38.3	35.0	105.3*	i
Cc1csc2nc(O)c(C(=O)NCC3CCCO3)c(=O)n12 (configuration not stated)	1.5	11.9	29.6	.	i
CCOC(=O)c1cc2c(=O)n3cccc(C)c3nc2n(CC(C)C)c1=NC(=O)c1ccco1	-1.4	12.7	21.6	-20.5	+
CSc1ccc(/C=C/C(=O)OCC(=O)NC(C)C)cc1	15.7	18.5	28.2	3.8	+
COc1ccccc1N(CC(=O)NC1CCCCC1C)S(=O)(=O)c1cccs1 (configuration not stated)	17.1	23.2	31.0	-9.4	.
COc1ccc(C2CC(c3cccs3)=NN2c2ccc(C=O)cc2)cc1 (configuration not stated)	.	.	.	.	+
O=C(O)c1cc(S(=O)(=O)NCC2COc3ccccc3O2)ccc1Cl (configuration not stated)	5.6	-20.2	-8.8	-18.5	.
OCCCNc1ncnc2sc(-c3ccccc3)cc12	11.2	18.2	15.4	-9.4	+
COc1ccc2[nH]c3c(c2c1)CCN1C(=O)C(CC(=O)NC(C)(C)C)C[C@H](C(=O)N2CCCCC2)[C@@]31C (some centres not stated)	-4.1	11.2	19.5	-10.1	.
O=C(OCC(=O)N1CCN(C(=O)c2ccco2)CC1)c1cc(-c2cccc(Br)c2)nc2ccccc12	28.8	16.7	36.6	100.4*	i
Cc1nc2c(C)cccn2c(=O)c1NC(=O)COc1ccccc1	-2.2	-10.6	10.0	.	+
CN(CC(=O)Nc1ccc2c(c1)OCCO2)Cc1nc2ccccc2c(=O)[nH]1	3.4	-17.0	-4.4	-13.4	.
O=C(O)c1cc(S(=O)(=O)N2CCCCC2)ccc1Cl	3.4	-5.9	7.7	2.0	i
Cc1ccc(CC(=O)OCC(=O)c2ccc[nH]2)cc1C	-4.1	1.2	5.0	-0.8	.
Cc1nn(C(=O)Cn2cc([N+](=O)[O-])cn2)c(C)c1Cl	-3.4	-2.7	7.9	1.0	i
CN(C)S(=O)(=O)n1cc(/C=C(\NC(=O)c2ccccc2Cl)C(=O)N2CCOCC2)c2ccccc21	-18.2	-0.5	-5.5	11.7	i
O=C(Nc1cc(S(=O)(=O)N2CCCCC2)ccc1Cl)c1ccccc1NS(=O)(=O)c1ccc(F)cc1	.	.	.	-24.2	+
Cc1ccc(Nc2nc(N)nc(COC(=O)C3=COCCO3)n2)cc1	11.4	20.5	25.1	-8.4	.
COc1ccc(OC)c(/C=N/NC(=O)Cn2ccnc2C)c1	-3.1	-12.2	-13.2	18.7	+
Cc1ccc(OCc2cn3cccnc3n2)cc1	-26.2	1.9	-0.2	3.1	i
COC(=O)c1ccc(N2C(=O)CC(N3CCC(O)(c4ccc(Br)cc4)CC3)C2=O)cc1 (configuration not stated)	26.7	39.5	13.5	99.8*	i
Cc1ccc(CN2CCC(N3CC(C)OC(C)C3)CC2)cc1 (configuration not stated)	-1.2	-34.6	-6.2	8.3	i
O=C(NN1C(=O)/C(=C\c2ccc(O)c([N+](=O)[O-])c2)SC1=S)c1ccccc1Cl	-10.9	-14.7	-15.6	104.2*	i

Source: PubChem (several laboratories)
